# Compound activity as filed in PubChem.
# Mot1-301 SUMO = SUMOylation pathway inhibition by Mot1-301 growth rescue; S. cerevisiae Mot1-301 growth rescue, ATP luminescence, 38.5C; percent above DMSO median, 100 means doubled; growth rescue, % at 18.8 µM; 320,000 compounds, 1% hits; AID 2716;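 active means every valid replicate shows activation above 250% relative to neutral control wells; inactive means the rest, any valid replicate at or below 250%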;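 further: OY570 slx delta 5 strain wells were the positive control but not used for scaling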
# sPLA2-III inh = Inhibits HGIII-sPLA2 liposome hydrolysis, primary screen. QFRET BODIPY PC-A2 liposome hydrolysis, fluorescence. inhibition, % at 12.2 µM. 370,000 compounds, 0.56% hits;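 active means inhibition above mean plus 3 SD of compounds lying within the high and low control bounds, cut at about 19% in these data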;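 further: 0% = median of test compound wells and 100% = no enzyme DMSO wells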
# Target sequence (Q9NZ20 whole entry, looked up): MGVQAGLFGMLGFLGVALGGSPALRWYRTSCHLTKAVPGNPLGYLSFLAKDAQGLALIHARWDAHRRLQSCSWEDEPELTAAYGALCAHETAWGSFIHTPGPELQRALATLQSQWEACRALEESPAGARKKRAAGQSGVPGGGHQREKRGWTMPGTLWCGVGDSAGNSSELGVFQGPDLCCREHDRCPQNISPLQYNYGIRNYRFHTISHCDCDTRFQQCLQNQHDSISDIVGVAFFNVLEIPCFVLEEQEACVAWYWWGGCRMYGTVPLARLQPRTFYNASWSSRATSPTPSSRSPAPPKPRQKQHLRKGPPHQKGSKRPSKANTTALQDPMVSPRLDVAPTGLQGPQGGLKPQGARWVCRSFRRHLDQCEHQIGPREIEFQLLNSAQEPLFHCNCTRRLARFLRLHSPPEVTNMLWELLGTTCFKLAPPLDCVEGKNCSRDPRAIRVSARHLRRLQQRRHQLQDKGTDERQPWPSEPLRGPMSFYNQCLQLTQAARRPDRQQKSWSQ
# Efflux pump inh = antifungal efflux pump inhibition, Nile Red retention. S. cerevisiae Candida pump triplex. inhibition, % at 10 µM. 330,000 compounds, 0.44% hits. AID 485275;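 active means plate passing quality check with inhibition over a set limit, or well fluorescence over plate mean plus 4 SD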;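 further: Nile Red retained in pooled yeast measured as flow cytometry median fluorescence; 0% = buffer negative control and 100% = Enniatin B positive control; higher means more Nile Red kept so more efflux inhibition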
# SKN-1 block = inhibitors of C. elegans SKN-1; C. elegans VP596 Pgst-4::GFP/RFP ratio, acrylamide-induced, 24 h; inhibition, % at 21.8 µM; 360,000 compounds, 0.49% hits;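 active means interference check ratio from 0.5 to 1.5 plus GFP to RFP signal ratio inhibition reaching or exceeding a fixed threshold, cut at about 30% in these data, passing the limit was not always enough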
# Yeast Mot1 SUMO = SUMO pathway inhibitors in yeast Mot1-301 growth | shares compounds with Mot1-301 SUMO | S. cerevisiae Mot1-301 galactose growth, ATP luminescence, 24 h; -100 = growth of slx-deleted rescue strain | growth activity, percent, % at 42 µM | 2,300 tested, under 10 active;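 active means Signal drops as the depositor expects, and the fitted half-maximal dose is no more than ten times the top valid tested dose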;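 further: more negative values mean stronger growth rescue toward the control strain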
# An asterisk follows results filed as active; . = not tested or not shown; + = active, no number; [ ] = another dose, or the depositor's remark. This is a sample that favours compounds with a hit; in the whole collection about 2.2% have one here.
SMILES,Mot1-301 SUMO,sPLA2-III inh,Efflux pump inh,SKN-1 block,Yeast Mot1 SUMO
CCc1ccc(NCc2nc3ccccc3c(=O)[nH]2)cc1,-3,-10,0,-3,.
COc1ccc(N2CCN(CCCNC(=O)C(=O)c3c(C)[nH]c4ccccc34)CC2)cc1,413*,-3,0,-7,0[21 µM]
Cc1ccsc1C(C(=O)NCc1ccccc1)N(C(=O)c1csnn1)c1ccccc1 (centres undefined),0,-2,0,5,.
OC(c1ccccc1)(c1ccccc1)C1CCN(CCCNc2cccc(Br)c2)CC1,.,-8,.,.,.
COc1cc(CN2CCC(n3nccc3NC(=O)c3ccc4c(c3)OCO4)CC2)ccc1O,-6,4,0,-23,.
Cc1cc(NC(=O)COC(=O)Cn2[nH]c(=O)c3ccccc3c2=O)c([N+](=O)[O-])cc1C,12,2,0,0,.
CC(C)CC(=O)Nc1ccc(C(=O)CN2C(=O)NC3(CCOc4ccccc43)C2=O)cc1 (centres undefined),566*,-8,0,-1,1
Cc1ccccc1NC(=O)c1sc(Cl)nc1-c1ccccc1,-6,1,0,9,.
O=C(COC(=O)c1ccccc1C(=O)c1ccc(Cl)cc1)NCc1ccccc1,1,-16,0,17,.
CC(NS(=O)(=O)c1ccc(OCC(=O)N2CCOCC2)cc1)c1ccccc1 (centres undefined),903,-9,0,-6,.
O=c1c2c3c(sc2n2cnnc2n1-c1ccccc1)N(Cc1ccccc1)CCC3,445*,.,0,.,0
COc1ccc(Oc2c(C)oc3c(CN4CCOCC4)c(O)ccc3c2=O)cc1,-5,-3,0,17,.
CC(=O)c1cccc(CN2CCCC(N3CCN(c4ccccc4F)CC3)C2)c1 (centres undefined),796*,0,0,0,0
CCC(=O)NC(c1ccc(C)cc1)c1cc([N+](=O)[O-])c2cccnc2c1O (centres undefined),4,8,0,4,.
COc1ccc(CNC2CCC23CCC(C)CC3)cc1OC (centres undefined),.,-6,.,.,.
Cc1nnsc1C(=O)N1CCC(CO)(Cc2ccccc2Cl)CC1,+,-4,0,9,1
Cc1cnc(NC(=O)CN2CCN(c3ccccc3F)CC2)s1,990*,-2,0,-5,0
C[C@@H]1CCCCO[C@H](CN(C)C(=O)Cc2ccccc2)[C@H](C)CN([C@@H](C)CO)C(=O)c2cc(NC(=O)Nc3ccc(F)cc3)ccc2O1,.,-42,.,-22,.
N#C/C(=C\c1ccco1)C(=O)Nc1ccc(S(N)(=O)=O)cc1,-8,-3,0,2,.
O=C(CSc1nnc(-c2ccccc2)n1Cc1ccco1)Nc1ccc(OCc2ccccc2)cc1,.,-7,.,.,.
O=C1Nc2ccccc2/C1=C/c1ccc([N+](=O)[O-])cc1,477*,6,0,-3,0
CCn1c(=O)n(CC)c2cc(NC(=O)c3ccccc3Cl)ccc21,406*,0,0,8,2
N#Cc1cccc(NC(=O)CSc2n[nH]c(=O)[nH]c2=O)c1,652*,13,0,2,1
O=C(NCc1cccc(F)c1F)C1CCC(=O)N(C2CC2)C1 (centres undefined),421*,7,0,-12,0
Cc1cccc(C)c1NC(=O)CN1C(=O)CCSc2ccc(S(=O)(=O)N3CCCC3)cc21,208,-3,0,11,.
SMILES,Mot1-301 SUMO,sPLA2-III inh,Efflux pump inh,SKN-1 block,Yeast Mot1 SUMO
CCNC(=O)N(C)[C@H]1C[C@H]2c3[nH]c4c(-c5cccc(C)c5)cccc4c3CCN2C(=O)[C@H]1[C@H](C)O,.,-16,.,.,.
CC(=O)Nc1cccc(NC(=S)Nc2ccc(F)cc2F)c1,605*,2,0,0,0
COc1cccc(NC(=O)CN(C)C(=O)c2ccccc2OCc2c(C)noc2C)c1,+,7,0,1,1
O=C(c1ccccc1F)N1CCC(O)(c2cccnc2)CC1,.,6,0,-10,.
CC(=O)NC1CCCN(O)C(=O)/C=C(\C)CCOC(=O)C(NC(C)=O)CCCN(O)C(=O)/C=C(\C)CCOC(=O)C(NC(C)=O)CCCN(O)C(=O)/C=C(\C)CCOC1=O (centres undefined),559*,.,0,2,0
Cc1ccc(C(=O)N2CCN(S(=O)(=O)c3sc(C(=O)O)c(C)c3C(=O)O)CC2)s1,-12,14,0,1,.
COCCn1c(=NC(=O)c2ccc(S(=O)(=O)N3CCOCC3)cc2)sc2cc(S(N)(=O)=O)ccc21,552*,-2,0,-8,-1
CCOc1ccc(-c2nc3n(c(=O)c2C#N)CCS3)cc1,439*,-9,0,-5,0
O=c1[nH]c(C2CCN(S(=O)(=O)c3ccccc3F)CC2)nc2c1nnn2Cc1ccc(F)cc1,-5,-18,0,12,.
CC(C)N1CCN(c2ccc(OCC3COC(Cn4cncn4)(c4ccc(Cl)cc4Cl)O3)cc2)CC1 (centres undefined),.,-1,.,-1,.
CC(C)C1=CC(=Nc2ccc(S(N)(=O)=O)cc2)C=C(C(C)C)C1=O,+,11,0,7,0
COC(=O)c1ccc(CN2CCN(C3CCCC3)C(CCO)C2)cc1 (centres undefined),-20,8,0,6,.
CC(C)(O)c1ccccc1CC[C@@H](SCC1(CC(=O)O)CC1)c1cccc(/C=C/c2ccc3ccc(Cl)cc3n2)c1,-11,.,0,-9,.
CCCN1CCCCC(NC(=O)c2ccc(C)cc2C)C1=O (centres undefined),.,10,.,.,.
COc1cc(C(=O)COC(=O)CNC(=O)C2CCCCC2)cc(OC)c1OC,270*,5,0,-4,.
COCC(=O)NC1CC(C)(C)Cc2c1cnn2-c1ccc(F)cc1 (centres undefined),-15,-2,0,9,.
COc1nc(OC)nc(N2CCC(C(=O)NC3CCCCCC3)CC2)n1,382*,4,0,-16,1
Cn1cccc1C(=O)N1CCN(S(=O)(=O)c2ccccc2F)CC1,.,-4,.,.,.
CSc1ncc2ncn(C3OC(CO)C(O)C3O)c2n1 (centres undefined),+,9,0,-6,1
Cc1ccc(N2C(=O)c3cccc4c(N5CCN(C)CC5)ccc(c34)C2=O)c2cccnc12,702*,.,0,.,-1
CCOC(=O)C1CCN(C(=O)COc2ccc(S(=O)(=O)N3CCOCC3)cc2C)CC1,718*,9,0,13,0
Cc1ccc(C)c(SCC(=O)Nc2ccc(C)c(S(=O)(=O)N3CCOCC3)c2)c1,23,-16,0,4,.
CCOC(=O)Cn1c(=O)oc2cc(S(=O)(=O)NCCC(C)C)ccc21,9,9,0,-13,.
Cc1cnc(NC(=O)CSc2nc3ccccc3s2)s1,395*,-20,0,-1,-1
CC(C)c1cccc(OCCCCN(C)C)c1,568*,6,0,1,0
COc1ccccc1CN1C(=O)CNC1=S,1,.,0,4,.
CCc1nc2ccc(C(=O)N3CCN(CC)CC3)cc2nc1CC,967*,0,0,-1,1
